In PubChem BioAssay:
Results filed as inconclusive are left out. Active and inactive are the calls of the source.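 Rule for the calls, unless noted: active = viability at or below 27.92% in each of two runs, the all-compound median minus 4 SD; inconclusive = no clear call, values can overlap the other calls; inactive = the rest.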

Tests used:
[1] = Her2 expression decrease, cell viability multiplex – SKBR3 breast tumor cells, AlphaScreen, ATP viability, primary screen (AID 461;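 active = Her2 level under about 52% in both replicate screens, with viability over 70% of control, limit read from the data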;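 for Her2 level: lower value means less Her2 protein in the cells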;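 for viability: percent of carrier control wells set as 100% viability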); settings: SKBR3 Her2 protein level, 18-24 h, measured here: SKBR3 viability, ATP luminescence, at 10 µM
[2] = target: Receptor tyrosine-protein kinase erbB-2 (Homo sapiens) (UniProt P04626); assay: as above; settings: 18-24 h, at 10 µM, stronger effect = lower value
Chain of Receptor tyrosine-protein kinase erbB-2 (Homo sapiens) (P04626 whole entry, looked up): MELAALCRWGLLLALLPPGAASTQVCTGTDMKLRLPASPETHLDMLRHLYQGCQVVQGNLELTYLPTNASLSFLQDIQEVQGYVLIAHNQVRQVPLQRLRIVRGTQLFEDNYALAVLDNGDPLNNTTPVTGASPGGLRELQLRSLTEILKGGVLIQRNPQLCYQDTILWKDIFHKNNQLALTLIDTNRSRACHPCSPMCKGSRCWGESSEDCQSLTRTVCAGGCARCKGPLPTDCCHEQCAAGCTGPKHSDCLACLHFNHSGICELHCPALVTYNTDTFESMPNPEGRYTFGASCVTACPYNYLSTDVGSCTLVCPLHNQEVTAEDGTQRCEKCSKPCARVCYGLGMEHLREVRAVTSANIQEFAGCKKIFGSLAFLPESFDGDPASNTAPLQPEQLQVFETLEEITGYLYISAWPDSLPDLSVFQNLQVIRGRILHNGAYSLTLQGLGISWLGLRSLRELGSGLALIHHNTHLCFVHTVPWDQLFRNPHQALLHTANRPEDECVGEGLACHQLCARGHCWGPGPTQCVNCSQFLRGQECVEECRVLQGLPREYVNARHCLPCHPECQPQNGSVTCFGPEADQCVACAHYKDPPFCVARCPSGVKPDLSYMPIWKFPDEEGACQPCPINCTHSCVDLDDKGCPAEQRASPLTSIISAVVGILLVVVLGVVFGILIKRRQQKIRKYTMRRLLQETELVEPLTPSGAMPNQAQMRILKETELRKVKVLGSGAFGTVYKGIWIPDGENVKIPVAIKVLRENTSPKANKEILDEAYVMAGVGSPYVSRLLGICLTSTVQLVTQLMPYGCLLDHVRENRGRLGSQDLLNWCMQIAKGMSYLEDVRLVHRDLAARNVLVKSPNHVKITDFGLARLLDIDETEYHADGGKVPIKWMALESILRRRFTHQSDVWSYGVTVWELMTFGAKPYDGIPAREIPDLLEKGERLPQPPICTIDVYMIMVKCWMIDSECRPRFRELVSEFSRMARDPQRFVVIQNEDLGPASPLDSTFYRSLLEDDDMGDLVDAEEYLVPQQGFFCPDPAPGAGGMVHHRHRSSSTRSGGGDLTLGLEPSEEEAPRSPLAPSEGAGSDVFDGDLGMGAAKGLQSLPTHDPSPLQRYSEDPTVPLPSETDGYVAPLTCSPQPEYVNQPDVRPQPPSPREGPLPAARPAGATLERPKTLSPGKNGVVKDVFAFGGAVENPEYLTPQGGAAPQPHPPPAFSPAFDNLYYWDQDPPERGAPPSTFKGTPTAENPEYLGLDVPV

[3] = reduced viability of SK-BR-3 breast cancer cells – cell-based, 24 h, human, pilot screen (AID 572;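 active = viability at or below 10% of carrier control in both of two separate runs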;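 note: compound exposure lasted between 18 and 24 h rather than exactly 24 h; 100% = carrier-treated control wells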); settings: SK-BR-3 viability, CellTiter-Glo luminescence, at 10 µM, stronger effect = lower value
[4] = HUVEC growth inhibition – cell-based, human, primary screen (AID 575;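 active = viability at or below 30% in both replicate assays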;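 note: 100% = median of untreated cell wells with 0.1% DMSO on each plate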); settings: HUVEC proliferation, CellTiter-Glo luminescence, 72 h; at 10 µM; stronger effect = lower value
[5] = H69AR cell proliferation blockers – human, duplicate replicates, primary screen (AID 580;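 active = viability at or under a set limit in both replicates, limit being median viability minus 3 SD, cut at about 48% in these data, passing the limit was not always enough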;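 note: 100% = mean luminescence of untreated wells and 0% = no signal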); settings: H69AR lung tumor cells viability, ATP luminescence, 72 h; at 10 µM; stronger effect = lower value
[6] = MRP1 drug-resistance reversers in H69AR cells – cell-based, doxorubicin co-treatment, pilot screen (AID 601;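 active = viability loss from added drug above about 55%, and viability with drug at most 40%, in both replicates, limit read from the data, passing the limit was not always enough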); settings: CellTiter-Glo, 72 h, at 10 µM; for differential viability (reversal): stronger effect = higher value
[7] = yeast transport mutant growth inhibition pilot in 384-well plates, post-Golgi transport modulator project (AID 636; in the data active = inhibition above about 31%); settings: absorbance 615 nm, about 18 h, stronger effect = higher value
[8] = growth suppression of yeast trafficking mutant, preliminary HTS, modulators of trafficking downstream of Golgi apparatus project, 1536-format plate, OD 615 nm (AID 637; in the data active = inhibition above about 30%); settings: yeast transport mutant growth, absorbance 615 nm, 18 h; stronger effect = higher value
[9] = S. cerevisiae growth inhibition in permissive medium (OD615), pilot counter-assay for S. cerevisiae lifespan shortening project, permissive growth control (AID 705;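 active = growth inhibition above 25% in both replicates, a cutoff set 3 SD above the mean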); settings: OD615, 24 h, at 10 µM, stronger effect = higher value
[10] = S. cerevisiae growth inhibition in restrictive medium, OD615, pilot screen, restrictive growth control, yeast lifespan reduction project (AID 706;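 active = growth inhibition above a set limit, 3 SD over mean compound inhibition, in both replicates, cut at about 43% in these data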;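 note: modified DeaD lifespan yeast strain shifted to restrictive glucose medium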); settings: OD615, 48 h, at 10 µM, stronger effect = higher value
[11] = doxorubicin toxicity protection in MRP-1 cells – H69AR cells, CellTiter-Glo, duplicate, MRP-1 activator project, pilot screen (AID 807;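 active = viability increase at or above a cutoff of the median across tested compounds plus 3 SD, cut at about 8.5% in these data, passing the limit was not always enough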;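 note: compound pretreatment 18-22 h then 72 h combined with doxorubicin; 0% = doxorubicin alone and 100% = vehicle without doxorubicin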); settings: H69AR viability with doxorubicin, CellTiter-Glo luminescence; at 10 µM; stronger effect = higher value
[12] = viability of HCT116 without oncogenic beta-catenin – human colon tumor cells, pilot screen (AID 823;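 active = cell viability at or below a set limit in both duplicate runs, the limit being the all-compound median minus 4 SD, cut at about 23% in these data, passing the limit was not always enough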;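 note: 0% = wells killed by 20 µM Hyamine and 100% = untreated DMSO cell wells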); settings: HCT116 beta-catenin knockout viability, CellTiter-Glo, 60 h; at 10 µM; stronger effect = lower value
[13] = viability of PTEN-null HCT116 cells – cell-based, HCT116 clonal line, CellTiter-Glo, pilot screen (AID 824); settings: HCT116 PTEN-deleted viability, 60 h, at 10 µM, stronger effect = lower value;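 note: 0% = 20 µM Hyamine control and 100% = vehicle cell control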
[14] = RAM pathway blockade in budding yeast – dse1pr::URA3 reporter, 5-FOA selection, pilot screen (AID 869;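 active = inhibition over a set limit, the all-compound mean plus 3 SD, in both replicate runs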;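 note: 0% = DMSO wells with no growth and 100% = 10 µM 1-NA-PP1 with full growth; RAM network block rescues cells from 5-FOA so hits raise OD615 growth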); settings: S. cerevisiae dse1pr::URA3 5-FOA growth, OD615, 2 d; at 10 µM; stronger effect = higher value; strain carries analog-sensitive mutant Cbk1 kinase
[15] = RAM signaling pathway blockade in yeast – S. cerevisiae, Pdr1DBD-CYC8 efflux-inhibited sensitized strain, primary screen (AID 1298;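 active = RAM network inhibition above 8.4% in each of two replicates, 3 SD over the compound average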;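 note: 0% = DMSO untreated cells without growth and 100% = 10 µM 1-NA-PP1 full growth; higher means more yeast growth rescued from 5-FOA killing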); settings: S. cerevisiae cbk1-as DSE1-URA3 strain, 5-FOA growth OD615, 2 d; at 50 µM; stronger effect = higher value
[16] = H69AR cells + 2 uM doxorubicin, measured here: viability with 2 uM doxorubicin, stronger effect = lower value
[17] = H69AR cells, compound alone cytotoxicity

CCOc1ccc(-c2nnc(SCC(=O)N3CCN(c4ccccc4)CC3)o2)cc1
103%: viability [1]
86.5%: viability [6, 17]
88.5%: viability [6, 16]
inactive: Her2 level [2] 96% | viability [3] 103% | viability [4] 99.5% | viability [5] 86.5% | differential viability (reversal) ([6]; H69AR cells + 2 uM doxorubicin) -2.04% | inhibition [7] -3.73% | inhibition [8] -3.28% | growth inhibition [9] -3.14% | growth inhibition [10] 2.85% | viability increase [11] -0.66% | viability [12] 102% | viability [13] 97.3% | inhibition [14] 2.71% | RAM network inhibition [15] 3.72%

CC(NC(=O)c1cc2c(=O)n(C)c3ccccc3c2n1C)c1ccc2c(c1)OCCO2 (stereo not drawn)
63.6%: viability [6, 16]
94.5%: viability [1]
inactive: Her2 level [2] 84% | viability [3] 94.5% | viability [4] 77% | differential viability (reversal) ([6]; H69AR cells + 2 uM doxorubicin) -20.9% | inhibition [7] -2.18% | inhibition [8] 1.33% | growth inhibition [9] -5.51% | growth inhibition [10] -1.51% | viability increase [11] -4.19% | viability [12] 65.6% | viability [13] 58.2% | inhibition [14] 0.645% | RAM network inhibition [15] 3.77%
active: viability [5] 42.7%
42.7%: viability [6, 17]

COCCNC(=O)Cn1cc2c(n1)CCCCC2
93.5%: viability [1]
inactive: Her2 level [2] 101% | viability [3] 93.5% | viability [4] 112% | viability [5] 95.7% | differential viability (reversal) ([6]; H69AR cells + 2 uM doxorubicin) 7.38% | inhibition [7] -1.41% | inhibition [8] -1% | growth inhibition [9] -8.06% | growth inhibition [10] 5.06% | viability increase [11] 0.1% | viability [12] 104% | viability [13] 96.5% | inhibition [14] 3.16% | RAM network inhibition [15] 5.21%
95.7%: viability [6, 17]
88.3%: viability [6, 16]

CCCCOCCCNC(=O)c1ccc(NC(C)=O)cc1
108%: viability [1]
86.6%: viability [6, 16]
96.6%: viability [6, 17]
inactive: Her2 level [2] 133% | viability [3] 108% | viability [4] 86.3% | viability [5] 96.6% | differential viability (reversal) ([6]; H69AR cells + 2 uM doxorubicin) 10% | inhibition [7] 1.04% | inhibition [8] -10.7% | growth inhibition [9] -9.19% | growth inhibition [10] -26.5% | viability increase [11] 0.09% | viability [12] 104% | viability [13] 97.4% | inhibition [14] 1.42% | RAM network inhibition [15] -0.63%

O=C(CC1(O)C(=O)Nc2ccccc21)c1ccc2c(c1)OCO2 (stereo not drawn)
inactive: Her2 level [2] 93.5% | viability [3] 104% | viability [4] 87.5% | viability [5] 76.3% | differential viability (reversal) ([6]; H69AR cells + 2 uM doxorubicin) -12.3% | inhibition [7] 0.78% | inhibition [8] -3% | growth inhibition [9] -7.81% | growth inhibition [10] -21.3% | viability increase [11] -2.13% | viability [12] 97.2% | viability [13] 96.5% | inhibition [14] 2.9% | RAM network inhibition [15] 4.82%
88.5%: viability [6, 16]
104%: viability [1]
76.3%: viability [6, 17]

CCN1CCN(C(=O)C2CC(c3ccc(F)cc3)=NO2)CC1 (stereo not drawn)
75.1%: viability [6, 16]
91.5%: viability [1]
inactive: Her2 level [2] 105% | viability [3] 91.5% | viability [4] 103% | viability [5] 99.1% | differential viability (reversal) ([6]; H69AR cells + 2 uM doxorubicin) 24.1% | inhibition [7] -4.1% | inhibition [8] -6.67% | growth inhibition [9] -3.54% | growth inhibition [10] 3.61% | viability increase [11] 0.82% | viability [12] 95.2% | viability [13] 102% | inhibition [14] 0.095% | RAM network inhibition [15] 2.03%
99.1%: viability [6, 17]

Nc1nc2n(n1)C(c1cccc(Br)c1)CC(c1ccc(F)cc1)N2 (stereo not drawn)
111%: viability [6, 17]
117%: viability [6, 16]
inactive: Her2 level [2] 109% | viability [3] 85% | viability [4] 98.8% | viability [5] 111% | differential viability (reversal) ([6]; H69AR cells + 2 uM doxorubicin) -6.81% | inhibition [7] -1.03% | inhibition [8] -6.5% | growth inhibition [9] 2.49% | growth inhibition [10] 11.9% | viability increase [11] 0.72% | viability [12] 89.3% | viability [13] 89.3% | inhibition [14] 0.875% | RAM network inhibition [15] 2.61%
85%: viability [1]

O=C(OCCN(CCOC(=O)c1ccncc1)S(=O)(=O)c1cccs1)c1ccncc1
97.3%: viability [6, 16]
102%: viability [1]
inactive: Her2 level [2] 75.5% | viability [3] 102% | viability [4] 99.2% | viability [5] 104% | differential viability (reversal) ([6]; H69AR cells + 2 uM doxorubicin) 6.43% | inhibition [7] -1.64% | inhibition [8] 1.75% | growth inhibition [9] 4.38% | growth inhibition [10] 1.04% | viability increase [11] -2.14% | viability [12] 102% | viability [13] 97% | inhibition [14] 1.63% | RAM network inhibition [15] 4.78%
104%: viability [6, 17]

Cc1nnc(NC(=O)c2ccco2)s1
96.3%: viability [6, 16]
104%: viability [6, 17]
inactive: Her2 level [2] 92.5% | viability [3] 98.5% | viability [4] 98.6% | viability [5] 104% | differential viability (reversal) ([6]; H69AR cells + 2 uM doxorubicin) 7.39% | inhibition [7] -4.13% | inhibition [8] 7.21% | growth inhibition [9] -10.1% | growth inhibition [10] -8.55% | viability increase [11] 4.22% | viability [12] 94.9% | viability [13] 97.2% | inhibition [14] 0.67% | RAM network inhibition [15] 0.21%
98.5%: viability [1]
